# Results published in PubChem BioAssay AID2275 (Broad Institute, 2010).
# Among all 30,000 compounds or so, about 190 (0.63%) were called active. The list comes from a sample in which actives are over-represented; it also holds similar structures and randomly drawn compounds. A number with no mark means an inactive call. No stated cut-off is given here; in the data, active means viability loss activity score above about 50%; inconclusive means no clear call, values can overlap the other calls; inactive means below about 35%.
# Experiment: BJeLR cell viability loss, primary screen, luminescence, CellTiterGlo ATP (AID 2275);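 further: higher score means fewer live cells and less ATP luminescence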
# Conditions: BJeLR fibroblasts viability, 48 h, active compounds read high, HRASV12, hTERT and SV40 LT/ST transformed, concentration not given here
row,Structure (SMILES),viability loss activity score [%]
1,CCN(/C=C1\SC(=S)N(c2ccc(OC)cc2)C1=O)CC,-2.34
2,C[C@H]1CN([C@@H](C)CO)C(=O)c2cc(NC(=O)Cc3cn(C)c4ccccc34)ccc2O[C@H]1CN(C)Cc1ccc(Cl)c(Cl)c1,-2.28
3,CNC(=O)NC(=O)CSc1ncnc2sc(-c3ccccc3)cc12,7.62
4,COc1ccc(-c2coc3c(C)c4oc(=O)c5cc(OC)ccc5c4cc23)cc1,-3.61
5,O=C(NC1CCCC1)c1cc(-c2ccc(Br)cc2)on1,-5.17
6,CC(C)(C)C(=O)CSc1nc2ccccc2c(=O)n1CC1CC1,-4.35
7,CSc1c(CC(=O)Nc2ccc(C)cc2)[nH]c2ccccc12,1.08
8,COC(OC)c1nc(SCC(=O)Nc2ccc(C(C)C)cc2)ncc1C(=O)O,-6.58
9,Cc1ccc(CNC(=O)CCC(=O)Nc2ccc3nc(N4CCCCC4)cc(C)c3c2)cc1,0.494
10,C[C@@H]1CN([C@H](C)CO)C(=O)c2cc(NS(=O)(=O)c3cccs3)ccc2O[C@H]1CN(C)Cc1ccncc1,1.52
11,O=C(NCCc1ccccc1)c1ccc(NC2=NC3CS(=O)(=O)CC3S2)cc1 (centres undefined),2.13
12,O=C(CC(O)(c1ccccc1)C(F)(F)F)c1ccccc1 (centres undefined),-2.63
13,Cc1ccccc1NC(=O)Nc1ccccc1N1CCCCC1,1.43
14,COc1ccc2c(c1)-c1c(ssc1=S)C(C)(C)N2C(C)=O,12.8
15,O=C(O)CSc1nnc(COc2ccc(Cl)cc2)n1-c1ccc(Br)cc1,0.406
16,COc1cc(OC)cc(C2C(C#N)=C(N)OC(N)=C2C#N)c1,1.86
17,Cc1ccc(CC2C(=O)N(c3cccc(C(F)(F)F)c3)C(=O)C2C)cc1 (centres undefined),1.06
18,N/C(C[n+]1ccccc1)=N\O,-4.49
19,Cc1oc2cc(Br)c(OC(=O)c3ccco3)cc2c1C(=O)OC(C)C,-1.39
20,CCn1cc(C(=O)NC2CCCC(C)C2C)c2cc(OC)c(OC)cc2c1=O (centres undefined),2.08
21,CSc1nc(COc2ccc(C(C)(C)C)cc2)nc(-n2cccc2)c1C#N,-2.33
22,Cc1cccc(C)c1N=C1Oc2ccccc2NC1(C)c1ccccn1 (centres undefined),-0.212
23,CCCCn1c(-c2ccc(Br)cc2)nc2ccccc21,-1.15
24,CC(c1ccccc1)N1C(=O)c2ccccc2C1Nc1ccc(F)cc1 (centres undefined),-2.92
